Measured values: PubChem BioAssay (NCI)
This is part of a sample that, as a whole, favours compounds with a hit. Of some 83,000 tested, about 20% had one in any assay.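 Negative percent growth values reflect cell death: -40 means 40% of the cells present at the start died, and -100 means all died.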 A number with no mark means an inactive call. Activity calls are given as the source filed them. The calls were made as follows: active = growth percent below 10; inactive = the rest.

Assays:
Assay in all cases: NCI-60 one-dose screen, 48 h (100 = growth as untreated, 0 = no growth, -100 = all killed)
Conditions in all cases: 10 µM unless noted
T-47D breast = system: T-47D breast
BT-549 breast = system: BT-549 breast
SW-620 colon = system: SW-620 colon
MCF7 breast = system: MCF7 breast
HCT-116 colon = system: HCT-116 colon
HCC-2998 colon = system: HCC-2998 colon
KM12 colon = system: KM12 colon
MDA-MB-435 melanoma = system: MDA-MB-435 melanoma

SMILES | growth (T-47D breast) | growth (BT-549 breast) | growth (SW-620 colon) | growth (MCF7 breast) | growth (HCT-116 colon) | growth (HCC-2998 colon) | growth (KM12 colon) | growth (MDA-MB-435 melanoma) [%]
COc1ccc(Nc2nn3c(-c4ccccc4)cc(-c4ccccc4)nc3c2C(N)=O)c(OC)c1 | 34.9% | 46.5% | 57.2% | 46.7% | 21.5% | 86.9% | 51.1% | 
CC(=O)OC[C@]12CC[C@H]3[C@@H](C[C@H]4O[C@]45CC=CC(=O)[C@]35C)[C@]1(O)CC[C@@]2(O)[C@@](C)(O)C1CC(C)=C(C)C(=O)O1 (stereo partly drawn) | -23.2% (active) | -12.2% (active) | -32.1% (active) | -27% (active) | -29.3% (active) | -82.8% (active) | -70.8% (active) | 
CCC(C)/C(=C\C#N)NCCCN/C(=C/C#N)C(C)CC (stereo not drawn) | 97% | 105% | 107% | 100% | 91.1% | 99.1% | 105% | 
O=C1/C(=C/c2ccccc2)Oc2ccc(O)c(I)c21 | 77.5% | 84.3% | 95.5% | 54.8% | 98.2% | 114% | 98.8% | 
O=C1c2ccccc2-c2ccccc2C1(Cl)Cl | -42.7% (active) | -84% (active) | -65.8% (active) | -88.7% (active) | -70.6% (active) | 89.6% | -90.6% (active) | 
CC(C)(C)n1cc(-c2ccnc(NCCCNS(=O)(=O)c3ccc(Cl)cc3)c2)c(-c2cccc(O)c2)n1 | 5.38% (active) |  | -38% (active) | -12.1% (active) | 6.49% (active) | -81.5% (active) | -36.5% (active) | 15.6
CCCCCCCC/C=C/CCCCCCCC1=NC(C)(C)CN1C(C)(C)CO | -10.2% (active) | 76.3% | -85.1% (active) | -44.3% (active) | -99.4% (active) | -93.4% (active) | -91.5% (active) | 
C=C[C@@H]1C[C@@H]2Cc3cc(Cl)ccc3N1O2 | 103% | 105% | 96.7% | 112% | 98.2% | 94.2% | 97.3% | 
NC(=O)c1c(NC(=S)Nc2ccc(OC(F)(F)F)cc2)sc2c1CCC1(C2)OCCO1 | 86% | 93.8% | 92.9% | 90.1% | 98.2% | 102% | 94.6% | 
O=C(Nc1ccncc1)C(=O)c1cn(S(=O)(=O)c2ccccc2F)c2ccccc12 | 41.8% | 39.1% | 15.6% | 21.5% | 20.4% | 57.2% | 19.2% | 
Cc1c(C(=O)/C=C/c2csc3ccccc23)[n+](=O)c2ccccc2n1[O-] | 21.5% | 20.1% | 26.3% | 9.38% (active) | 16% | 78.5% | 48.4% | 
COc1ccc(-c2cc3c(OC)c(OC)c(OC)cc3oc2=O)cc1 | 42.2% | 57.5% | 25.1% | 26.2% | 21.7% |  | 21.9% | 
COc1ccc2c(c1)NC1=C(C(=O)OC1)C2c1cc(OC)c2c(c1)OCO2 (stereo not drawn) | 53.8% | 32.4% | 21.2% | 17.9% | 6.69% (active) | 11.3% | 2.35% (active) | 
CC(=O)Nc1nc(N)nc(NC(C)=O)c1N=O | 110% | 104% | 101% | 108% | 98.6% | 84% | 111% | 
CC(C)(C)n1cc(-c2ccnc(NCCCNS(=O)(=O)c3ccccc3)c2)c(-c2cccc(O)c2)n1 | 23.8% | 47.4% | 14.5% | 25.1% | 36.8% | 18.5% | 26.9% | 
O=C(Nc1ccc(NCCN2CCOCC2)nc1)c1ccc([N+](=O)[O-])cc1 | 107% | 98.6% | 104% | 89.2% | 97.2% | 101% | 104% | 
COc1cc(NC(N)=NCCC(C)(C)c2ccc(C(F)(F)F)cc2)ncc1C#N | -2.85% (active) | 53.9% | -0.0248% (active) | -31.3% (active) | -75.7% (active) | -77.8% (active) | 15.4% | 
Nc1cccc(-c2nc3sccn3c2-c2ccnc(NCCNS(=O)(=O)c3ccc(C(F)(F)F)cc3)n2)c1 | 46.2% | 52.7% | 100% | 32.8% | 55.1% | 121% | 61.5% | 

SMILES | growth (T-47D breast) | growth (BT-549 breast) | growth (SW-620 colon) | growth (MCF7 breast) | growth (HCT-116 colon) | growth (HCC-2998 colon) | growth (KM12 colon) | growth (MDA-MB-435 melanoma) [%]
COc1cccc(CC(C)=C(c2ccc(OCCN(C)C)cc2)c2ccc(OCCN(C)C)cc2)c1 | -72.7% (active) | 72.2% | -61.6% (active) | -55.7% (active) | -74.3% (active) | -15.3% (active) | -1.23% (active) | 
COc1cc(-c2nc(-c3nc4ccc(Cl)cc4[nH]3)cc3c2[nH]c2ccccc23)cc(OC)c1OC | 54.2% | 70.8% | 96.2% | 47.9% | 58.7% | 68.7% | 71% | 
CCOC(=O)CN1/C(=N/c2sc3c(c2C(=O)OCC)CCN(C(=O)OCC)C3)SC(=O)/C1=C\C(=O)OC | 30.8% | 89.4% | 71.6% | 49.3% | 71.6% | 94.4% | 97.4% | 
O=S(=O)(NCCNc1nccc(-c2c(-c3cccc(O)c3)nc3sccn23)n1)c1ccc(F)cc1 | 85.3% | 79.3% | 103% | 38.2% | 45.9% |  | 56.6% | 
O=C(O)C1CCCCN1c1nc(Cl)nc(Cl)n1 (stereo not drawn) | 99% | 103% | 101% | 100% | 111% | 101% | 111% | 
CCc1cnc(=S)n(-c2ccccc2)c1 | 112% | 107% | 104% | 108% | 93.5% | 86.5% | 109% | 
C=COC(=O)CCCCCCCCC | 110% | 108% | 99.1% | 101% | 109% | 101% | 106% | 
O=C(Nc1cccc(-n2cc(-c3ccncc3)c(-c3ccc(Cl)c(O)c3)n2)c1)c1ccccc1 | 73.9% | 83.4% | 76.9% | 62.6% | 57.8% | 76.8% | 70.1% | 
CN(C)CCCN(c1nc(C(Cl)(Cl)Cl)ns1)c1nc(C(Cl)(Cl)Cl)ns1 | 67.7% | 74% | 35.1% | -34.3% (active) | 21.2% | -12.9% (active) | 18.4% | 
COc1ccc(-c2ccc(C)n2-c2ccc(-c3nc4ccccc4s3)cc2)cc1 | 73.3% | 108% | 89.6% | 92.7% | 85.5% | 91.7% | 86.3% | 
Fc1ccc(Nc2ncnc3ccc(-c4cnc5[nH]ccc5c4)cc23)cc1Cl | -35.3% (active) | 20.3% | 4.35% (active) | 9.34% (active) | -36.3% (active) | 34% | 23.3% | 
COc1cc(C(=O)/C=C/c2ccc3nc(-c4cc(F)cc(F)c4)sc3c2)cc(OC)c1OC | 102% | 95.3% | 104% | 97.5% | 87% | 93.1% | 108% | 
Clc1cccc(-c2cc(-c3ccc4c(c3)OCCO4)[nH]n2)c1 | 22% [25 µM] | 53.7% [25 µM] | 27.5% [25 µM] | 15.6% [25 µM] | 26.3% [25 µM] | 58.1% [25 µM] | 25.7% [25 µM] | 
CC(=O)Nc1ccc(/C=C/C(=O)c2ccccc2)cc1 | 73.9% | 86.2% | 53.2% | 56.4% | 77% | 113% | 46.6% | 
CCOC(=O)/C(C#N)=C1/C(=O)Nc2ccccc21 | 98.7% | 112% | 109% | 103% | 98.4% | 109% | 112% | 
COc1ccc2[nH]c(=O)c3c4ccccc4cn3c2c1 | 44.6% | 37.9% | 13.3% | 17.1% | -28.9% (active) | 31.3% | 10.4% | 
c1ccc(-c2nnc(-c3ccccn3)s2)nc1 | 33.9% |  | 99.8% | 28.6% | 86.8% | 46.2% | 97.3% | 105
